This note sets out measurements from PubChem BioAssay (NCI).

Compounds without any hit were thinned out: in the full panel of roughly 83,000, 20% have a hit.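 Treatment: one concentration, 48 hours, 96-well format. Scoring: percent growth, with anything below 10 considered active.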 The source made the active and inactive calls.

For this test, the system named is SNB-75 CNS. Put plainly: NCI-60 one-dose screen, 48 h (100 = growth as untreated, 0 = no growth, -100 = all killed). The conditions noted are these: 10 µM unless noted.
Take `Oc1cccc2ccc(-c3nnc(SCc4ccc(O)c5ncccc45)o3)nc12`: the growth was 34.3% (inactive).
Then `COC(=O)c1[nH]nc2c1C1(C(=O)N(C)c3ccccc31)C(C#N)=C(N)O2` (centres undefined), with 91.5% (inactive); and `Cc1ccc2sc3c(c2c1)OC(N)=C(C#N)C3c1ccc(Cl)cc1` (centres undefined), with 81.6% (inactive).
Then `CC1=NC2=NN3C(=NN2C(c2ccccc2)=C1)N=NC(c1ccc(Br)cc1)=C3c1ccc(Br)cc1`, with 117% (inactive); and `Cn1ccnc1C(=O)/C=C/c1ccc(NC(=O)c2c(F)c(F)c(F)c(F)c2F)cc1`, with 103% (inactive).
Then `COc1ccc(/C=C/C(=O)c2cc(S(N)(=O)=O)c(OC)cc2OC)cc1`, with 71.4% (inactive).
`N#Cc1cccc(CN2CCC3=C(C2)C(=O)N(Cc2ccc(Cl)cc2)C2=NCCCN23)c1`: the growth was 68% (inactive).
Then `Cc1nn(-c2ccccc2)c2ncnc(N/N=C/c3ccccc3O)c12`, with 5.46% (active); and `COc1ccc(CCN2C(=O)CSC2=S)cc1`, with 94.6% (inactive); and `CC(=O)N1C(=S)NC(=O)C1CC(C)C` (centres undefined), with 103% (inactive).
With `Cc1ccc2sc3c(c2c1)OC(N)=C(C#N)C3c1cccc(F)c1` (centres undefined) the figure was -0.701% (active); with `COc1cc(-c2nc(SC(C)C)n(C(C)C)c(=O)c2C#N)ccc1OCc1ccccc1`, 82.4% (inactive).
With `C/C(=N\O)[C@H]1C[C@]23CC[C@]4(C)[C@H](CC[C@@H]5[C@@]6(C)CC/C(=N/O)C(C)(C)[C@@H]6CC[C@]54C)[C@H]2[C@H](C)C1(C)OC3` the figure was 72% (inactive); with `NS(=O)(=O)c1ccc(-n2cc(-c3cccc(NC(=O)c4ccc(N5CCOCC5)c(C(F)(F)F)c4)c3)nn2)cc1`, 65.2% (inactive).
